For 15 molecules, inhibition results are on record in PubChem BioAssay AID2057 (The Scripps Research Institute Molecular Screening Center, 2009).

Out of some 320,000 compounds screened, about 2,100 (0.66%) were called active. This is one part of a sample in which actives are shown more often than they occur. Unmarked numbers belong to inactive results.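 How the source made its calls: active means inhibition above the mean inhibition of all tested compounds plus 3 SD, set per campaign (cut at about 40% in these data); inactive means the rest.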

Sequence of Induced myeloid leukemia cell differentiation protein Mcl-1 (Homo sapiens) (Q07820 whole entry, looked up): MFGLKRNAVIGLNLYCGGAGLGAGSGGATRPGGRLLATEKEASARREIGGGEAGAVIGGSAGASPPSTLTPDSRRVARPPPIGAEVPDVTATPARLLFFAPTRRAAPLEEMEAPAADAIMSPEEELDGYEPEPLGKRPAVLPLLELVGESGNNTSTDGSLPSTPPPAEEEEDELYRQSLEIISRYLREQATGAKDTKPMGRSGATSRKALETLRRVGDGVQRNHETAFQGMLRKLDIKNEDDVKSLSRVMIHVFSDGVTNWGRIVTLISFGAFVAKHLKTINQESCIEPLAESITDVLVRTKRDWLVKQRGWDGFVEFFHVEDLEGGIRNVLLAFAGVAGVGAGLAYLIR

The test addresses Induced myeloid leukemia cell differentiation protein Mcl-1 (Homo sapiens) (UniProt Q07820). The test is described as follows: inhibitors of MCL1 binding to BIM-BH3, primary screen, biochemical, fluorescence polarization (AID 2057).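 Further: 0% = DMSO wells and 100% = unlabeled Bim-BH3 peptide control; higher means more loss of mP so more displacement of Bim peptide.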 The conditions noted are these: GST-MCL1 / FITC-Bim-BH3 fluorescence polarization; at 10.9 µM; stronger effect = higher value. (In general: Polarisation of emitted light reports the rotation of a fluorescent probe.)
Turning to `COc1ccc(N2C(=O)/C(=C/c3ccco3)C(=O)NC2=S)cc1`, the inhibition (in general, the change of the read-out against control, counted positive when it falls) is 53.9% (active).
With `C=CCN1C(=O)C2(C(C(=O)OCC)=C(N)Oc3c2c(=O)oc2ccccc32)c2ccccc21` (stereo not given), the inhibition was 1.78%.
Under `CCOP(=S)(OCC)SCOC(=O)NCC(=O)OC` stands 6.09%; under `O=C1NC(=O)N(c2ccccc2)C(=O)/C1=C/c1ccc([N+](=O)[O-])s1`, 44.1% (active).
Turning to `COc1cccc(OC)c1C(=O)NC(=S)N1C[C@H]2C[C@H](C1)c1cccc(=O)n1C2`, the inhibition was 9.55%.
Under `Cc1c(C(=O)O)cccc1-n1c(C)cc(/C=C2\C(=O)NC(=O)N(c3ccc4c(c3)OCO4)C2=O)c1C` stands 2.52%.
In the case of `Cc1ccccc1N1C(=O)NC(=O)/C(=C\c2cc(C)n(C)c2C)C1=O` it was 1.23%; in that of `COc1ccc(CN2C(=O)NC(=O)/C(=C\c3ccc(OC)c(OC)c3OC)C2=O)cc1`, -3.16%; in that of `Cc1cccc(OP(=O)(Oc2cccc(C)c2)OC(c2ccccc2)C(F)(F)F)c1` (stereo not given), 2.04%.
Under `Cc1ccc(C)c(NC2=NCCCS2)c1` stands 0.88%.
With `COc1cccc(N2C(=O)NC(=O)/C(=C\c3cn(C)c4ccccc34)C2=O)c1`, the inhibition was 55% (active).
Under `CN(c1ccccc1)c1ccc([N+](=O)[O-])c2nonc12` stands -24.9%; under `CCN(CC)C(=O)Oc1ccc(NC(=O)N2CCOCC2)cc1`, 3.93%; under `Cc1cc(/C=C2/C(=O)NC(=O)N(Cc3ccco3)C2=O)c(C)n1-c1ccc(C(=O)O)cc1`, -11.8%.
In the case of `O=C(CCC(=O)N1C[C@H]2C[C@@H](C1)c1cccc(=O)n1C2)NCc1ccccc1C(F)(F)F` it was 2.96%.
